# Measured values from PubChem BioAssay AID1347076 (National Center for Advancing Translational Sciences (NCATS), 2019).
# Out of some 400,000 compounds screened, about 13,000 (3.2%) were called active. Roughly 18% stayed inconclusive and do not appear here. For the sample, actives were picked, then their nearest neighbours and some compounds at random. Unmarked numbers belong to inactive results. Calls come from the whole dose curve; as a rule, active = well fitted cell-killing curve with a large enough effect; inconclusive = small, poorly fitted or top-dose-only effect, or effect the other way; inactive = flat fitted curve, though single readings scatter.
# Experiment: qHTS assay for MDR1-selective chemotherapeutics: Primary screen using the drug-selected MDR subline cells KB-V1; note: nearly all actives have a fitted effect of over 60% in size
# Settings: KB-V1 MDR cells viability, CellTiter-Glo, 72 h; series mostly up to 46.1 µM; activity change, negative = cytotoxicity: at the top concentration
# Source text: A prime difficulty in effectively treating cancer is the development of cellular resistance to multiple structurally unrelated anticancer drugs, a phenomenon known as multidrug resistance (MDR). […] Numerous strategies to overcome P-gp-mediated MDR have been explored, including the design of drugs that evade recognition and efflux, and development of inhibitors to block efflux and restore drug accumulation. […] An alternative approach is to exploit resistance by identifying drugs that target MDR cells over the non-resistant parental cells from which they were selected. […] The development of MDR1-selective agents represents a new strategy for resolving multidrug resistance, as it remains a long-standing clinical challenge for cancer chemotherapy.
# Our goal is to identify compounds that selectively kill P-gp-expressing MDR cells. We will identify MDR1-selective compounds by comparing toxicity of compounds in the screening library against parental, drug-naive (KB-3-1) adenocarcinoma cells as well as their drug-selected MDR sub-line (KB-V1). The differential toxicity of compounds against these two cell lines will be used to identify MDR1-selective compounds, whose cytotoxicity is potentiated, rather than diminished, by P-gp expression. This assay will be utilized to conduct a quantitative high-throughput screen (qHTS) in collaboration with the NIH Chemical Genomics Center to identify selective agents, and probe hits arising from the screen will be validated using secondary assays and characterized through a well-established follow-up research program. This screen was run against the entire NCGC library collection of about 400,000 compounds.
# NIH Molecular Libraries Probe Production Network [MLPCN]
# NIH Chemical Genomics Center [NCGC]
# PI: Michael Gottesman, National Cancer Institute, NIH
# Briefly, 5 microL of media containing either KB-V1 cells (columns 1-2, 4-48) are dispensed into Greiner white, treated solid-bottom 1536-well assay plates (media-only control is added to column 3). Compounds are then transferred via Kalypsys pin tool equipped with 1536-pin array (10 nL slotted pins, V&P Scientific, San Diego, CA). Following addition of compound, the plates are incubated at 37 degrees C for 72 hours. CellTiter-Glo (2.5 µL/well) is then added, and the plates are read in a ViewLux reader (Perkin-Elmer, clear luminescence filter, 1 second exposure, 1x binning) following a 10 minute incubation. All cells are dispensed in DMEM phenol-red free media containing 10% FBS.
# Library plates were screened starting from the lowest and proceeding to the highest concentration. Vehicle-only plates, with DMSO being pin-transferred to columns 5-48, will be inserted uniformly at the beginning and the end of each library in order to monitor and record any shifts in the background, which can be affected by reagent dispensers or loss in enzyme activity over time. Screening data will be corrected, normalized, and concentration-effect relationships will be derived by using publicly-available NCGC, NCATS curve fitting algorithms (http://ncgc.nih.gov/pub/openhts).
# % is set by controls: 0 for no effect and ±100 for the full control effect; potency is the fitted concentration of half-maximal effect.
Compound,Potency,"activity change, negative = cytotoxicity [%]"
S=C(NCCc1ccccc1)N1Cc2cc(N3CCOCC3)ccc2-n2nncc2C1,–,-17
O=c1c2ccccc2[nH]c(=S)n1-c1cccc(Cl)c1,–,-10.3
COc1cc(-n2c(=S)[nH]c3ccc(C)cc3c2=O)c(Cl)cc1Cl,9.2 µM (active),–
O=C1NC(=O)C(CCOc2ccccc2)(CCc2ccccc2)C(=O)N1,–,-5.14
c1ccc(C(CN2CCCCC2)c2ccccc2)cc1,–,3.49
CCCCCn1c(=O)c(C(=O)Nc2c(C)n(C)n(-c3ccccc3)c2=O)c(O)c2ccccc21,2.06 µM (active),–
C[C@H]1CN([C@@H](C)CO)C(=O)CCCn2nncc2CO[C@H]1CN(C)C(=O)Oc1ccccc1,–,90.2
Cc1cc(C(=O)OCC(=O)Nc2c(F)cccc2F)c(C)n1C1CC1,–,13.9
O=C1C2CCN(CC2)C1(CO)CO,–,15.5
O=C1CC(=O)N(Cc2ccccc2)C(=O)N1CCCCCCN1C(=O)CC(=O)N(Cc2ccccc2)C1=O,–,-0.0512
C[C@]12CCC3C(CC[C@H]4C[C@@H](O)CC[C@]34C)C1C[C@@H](O)[C@H]2O (some centres not stated),–,16
O=c1[nH]c2ccccc2n1C1CCN(C(c2ccnc3ccccc23)c2nnnn2Cc2ccccc2)CC1 (configuration not stated),–,-0.478
O=C(CCC(=O)N1C[C@H]2C[C@@H](C1)c1cccc(=O)n1C2)NCc1ccccc1C(F)(F)F,–,-0.253
CCc1ccc(OCC(=O)N2CCN(CC(=O)Nc3ccccc3Cl)CC2)cc1,–,1.08
O=C(c1cc2nc(-c3ccccc3)cc(-c3ccccc3)n2n1)N1CCC2(CC1)OCCO2,25.9 µM (active),–
COc1ccc2c(c1)NP(=S)(c1ccccc1)N2 (configuration not stated),–,4.13
Cc1nn(-c2ccccc2)c(C)c1NC(=O)COC(=O)Cc1ccccc1,–,-1.45
Cc1ccc(N2C(=O)NC(=O)C(CCc3ccncc3)(Cc3cccc(Cl)c3Cl)C2=O)cc1 (configuration not stated),–,0
CC(C)Nc1nc(Cl)nc(NC(C)C)n1,–,0
COc1cccc(C(=O)N2C[C@H]3C[C@@H](C2)c2cccc(=O)n2C3)c1,–,14.6
O=C(Nc1cccc2ccccc12)N1CCC2(CC1)OCCO2,–,12.5

Compound,Potency,"activity change, negative = cytotoxicity [%]"
CC(C)(C)c1ccc(OC(=O)N2CCCCC2)cc1,–,17.3
N#Cc1ccc(Cn2cc(C(=O)c3ccco3)c3ccccc32)cc1,18.4 µM (active),–
c1ccc2c(c1)[I+]c1ccccc1-2,16.4 µM (active),–
Oc1cc2c(cc1CN1CCN(c3ccccc3)CC1)OCO2,inactive,–
CSCCC(c1nnnn1C(C)(C)C)N1CCC(n2c(=O)[nH]c3ccccc32)CC1 (configuration not stated),–,-15.9
CN(C)C(=O)Oc1ccc2c(c1)O/C(=C\c1ccccc1)C2=O,–,27.1
C[C@]12CC[C@H](O)C[C@H]1CC[C@@H]1C2CC[C@]2(C)[C@@H](C3=CC(=O)OC3)[C@@H](O)C[C@]12O (some centres not stated),6.51 µM (active),–
c1cc2c(cc1C1OCC3C(c4ccc5c(c4)OCO5)OCC13)OCO2 (configuration not stated),–,0
CC1CC=CCC12C(=O)NC(=S)NC2=O (configuration not stated),–,26.6
O=C(NCC1=C(c2ccc3ccccc3c2)C[C@@H]2CC[C@H]1N2Cc1ccco1)c1cccs1,–,-8.15
CCC(C)(O)C(=O)OC1C(=O)OC2CC3C(C)=CC(=O)C(O)C3(C)C3C4(O)OCC23C1C(C)C4O (configuration not stated),11.6 µM (active),–
CCn1cc(CN2CCCC(C(=O)c3cccc(C(F)(F)F)c3)C2)cn1 (configuration not stated),–,4.08
CC(=O)NCC1=C(c2ccc3ccccc3c2)C[C@@H]2CC[C@H]1N2Cc1ccco1,–,-2.27
CCCCn1c(O)c(C(CC)=NCc2ccco2)c(=O)[nH]c1=O,20.6 µM (active),–
COC1=C[C@@H]2[C@@H]3Cc4ccc(OC)c(O)c4[C@]2(CCN3C)CC1=O,–,-0.303
Cc1cc(-c2ccc(N)c(C)c2)ccc1N,–,-4.88
CC1([N+](=O)[O-])COP(=O)(Nc2ccc(F)cc2)OC1 (configuration not stated),–,-1.71
CN1CCN(C(=S)SCC(=O)Nc2ccc(Cl)cc2C(=O)c2ccccc2)CC1,5.17 µM (active),–
Cc1cccc(NC(=O)OC2CN3CCC2CC3)c1 (configuration not stated),–,-1.06
COc1ccc(NC(=O)N2Cc3ccccc3-n3nncc3C2)cc1,–,0.781
NC(=O)Cn1cc(C(=O)c2ccccc2F)c2ccccc21,–,0
